Hits are enriched below; roughly 0.45% of the tested compounds scored in any of these assays.
Menin MLL FP FL: displaces fluorescein MLL peptide from human menin. 290,000 tested, under 10 active. AID 1766. FP activity change, % at 61.4 µM. Fluorescence polarization, fluorescein-MLL peptide displacement from menin; active = well fitted curve in the direction sought with a large enough effect in the polarisation, not every such curve was filed as active; inconclusive = small, poorly fitted or top-dose-only effect, or effect the other way, or a change in a side signal; inactive = no such curve, though single readings can be large or run the other way; the % refers to the polarisation; note: % of control where 0% means no effect
Menin-MLL TR inh: inhibitors of human menin-MLL interaction, mutant MLL peptide | hit rate 0.23% among 270,000 | AID 1768 | Potency, µM (doses to about 61.6 µM), without a hit: top-dose FP activity change, negative = inhibition, actives largely listed as inhibitors | O00255 | Menin + Texas Red MLL mutant peptide, fluorescence polarization; active = well fitted inhibition curve with a large enough effect in the polarisation, with a control signal flat, not every such curve was filed as active; inconclusive = small, poorly fitted or top-dose-only effect, or effect the other way, or a change in a side signal; inactive = no such curve, though single readings can be large or run the other way; the % refers to the polarisation; note: potency is the fitted concentration of half-maximal effect; % of control where 0% means no effect
Target sequence (O00255 whole entry, looked up): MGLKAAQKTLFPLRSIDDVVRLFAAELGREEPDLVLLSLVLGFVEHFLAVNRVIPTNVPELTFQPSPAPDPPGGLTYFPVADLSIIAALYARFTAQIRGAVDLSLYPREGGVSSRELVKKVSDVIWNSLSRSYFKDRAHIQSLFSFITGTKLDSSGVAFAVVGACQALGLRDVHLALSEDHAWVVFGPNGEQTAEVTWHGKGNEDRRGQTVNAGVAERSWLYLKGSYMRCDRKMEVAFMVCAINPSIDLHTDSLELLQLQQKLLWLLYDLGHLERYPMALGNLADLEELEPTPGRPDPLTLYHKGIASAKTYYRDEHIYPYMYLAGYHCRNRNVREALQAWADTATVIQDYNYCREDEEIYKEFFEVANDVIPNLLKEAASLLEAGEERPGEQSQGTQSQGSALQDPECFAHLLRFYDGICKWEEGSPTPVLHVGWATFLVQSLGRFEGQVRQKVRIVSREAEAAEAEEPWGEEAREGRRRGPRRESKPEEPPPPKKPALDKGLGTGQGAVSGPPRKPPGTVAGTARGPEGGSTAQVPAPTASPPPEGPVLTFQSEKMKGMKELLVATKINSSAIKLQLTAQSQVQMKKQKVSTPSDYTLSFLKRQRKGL
GAA glycogen mod: alters human alpha-glucosidase cleavage of glycogen; P10253; recombinant GAA, glycogen substrate, Amplex Red glucose oxidase fluorescence; Potency, µM (doses to about 76.4 µM), for inactives: at the highest dose activity change, negative = inhibition, hits mostly inhibitors; hit rate 0.38% among 300,000;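 note: potency is the fitted concentration of half-maximal effect; 0% = full enzyme reaction and -100% = no-enzyme basal signal; the screen sought inhibitors and activators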
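Recombinant human enzyme (4 nM); glycogen substrate; 37 C, 40 min, pH 5.0. Readout: coupled glucose oxidase/Amplex Red fluorescence.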
GAA inhib: alpha-glucosidase (human) inhibition | P10253 | purified human GAA, 4-MU-alpha-glucoside fluorescence | Potency, µM (doses to about 76.9 µM), without a hit: top-dose activity change, negative = inhibition, most hits filed as inhibitors | hit rate 0.005% among 200,000 | AID 1466;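 note: potency is the fitted concentration of half-maximal effect; plate controls were uninhibited enzyme wells for no effect and no-enzyme background for full effect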
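AC50 values come from Hill fits of compound titrations (up to 77 uM) against 4 nM human enzyme. Substrate 4-methylumbelliferyl-alpha-D-pyranoside at 400 uM, pH 5.0 citrate buffer, 20 min room temperature; fluorescence Ex 365/Em 440 after alkaline stop.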
MLL CXXC-DNA inh: blocks binding of human MLL CXXC domain to DNA. Q03164. Potency, µM (top dose mostly 115 µM), for the others: top-dose activity change, negative = inhibition, most hits filed as inhibitors. hit rate 0.037% among 290,000. MLL-CXXC / FITC-HOXA9 DNA fluorescence polarization. AID 2662; active = well fitted inhibition curve with a large enough effect in the polarisation, with a control signal flat, not every such curve was filed as active; inconclusive = small, poorly fitted or top-dose-only effect, or effect the other way, or a change in a side signal; inactive = no such curve, though single readings can be large or run the other way; the % refers to the polarisation; note: potency is the fitted concentration of half-maximal effect
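Purified MLL-CXXC (added from a 7 uM solution) was preincubated 5 min at ambient with pinned compounds in 50 mM Tris-HCl pH 7.5, 50 mM NaCl, 1 mM DTT, 0.05% BSA. Fluorescein-labeled HOX-A9 DNA (50 nM solution) followed, 30 min, then polarization read.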
aGlu spleen mod: lysosomal alpha-glucosidase (human) modulation. P10253. human spleen homogenate, 4-MU-alpha-glucoside fluorescence. Potency, µM (doses to about 79.9 µM), for the others: at the top dose activity change, negative = inhibition, most hits filed as inhibitors. hit rate 0.006% among 240,000. AID 2112;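 note: potency is the fitted concentration of half-maximal effect; 0% = enzyme with vehicle and -100% = no enzyme basal signal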
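Compounds were titrated against alpha-glucosidase in spleen homogenate at pH 5.0, with 1 mM 4-methylumbelliferyl substrate for 40 min at 37 C. Reactions were quenched with pH 10 NaOH/glycine and fluorescence measured.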
Active calls of the source: *; u = inconclusive; x = no result given; [ ] = remark or other dose. Unless noted, calls come from the whole dose curve; as a rule, active = well fitted curve in the direction sought with a large enough effect; inconclusive = small, poorly fitted or top-dose-only effect, or another doubt; inactive = no such curve, though single readings can be large; an effect the other way counts as inactive or inconclusive.

SMILES | Menin MLL FP FL | Menin-MLL TR inh | GAA glycogen mod | GAA inhib | MLL CXXC-DNA inh | aGlu spleen mod
CNc1nc(NCc2ccccc2)c2ccccc2n1 | -7 | -16% | -10%[76.3 µM] | x | 27% | x
O=C(O)c1ccccc1NC(=O)N1c2ccccc2Sc2ccccc21 | x | x | 18µM* | x | x | x
COc1ccccc1-c1csc(NC(=O)c2cc(-c3cccs3)nc3ccccc23)n1 | 7 | 8.9µM* | 10% | -2% | 11% | -19%
COC(=O)c1[nH]c2ccc(Cl)cc2c1NC(=O)C1CC1 | 4 | 8% | 6% | -3% | 2% | -9%
Oc1ccccc1-c1csc(-c2ccccc2)n1 | 0 | -4% | -7% | -7% | 3% | 12%
Brc1ccc(C=Nc2ccc(Nc3ccccc3)cc2)s1 | 1 | -14% | 8.9µM* | 2% | 9% | -11%
Cc1ccc(C(=O)N2CCCCC2CCN2CCCCC2)cc1 (stereo not given) | x | x | 6%[76.3 µM] | x | x | x
O=C(O)[C@@H](O)[C@@H](O)[C@H](O)C(=O)CO | 1 | -2% | x | x | -1% | x
Cc1noc(C)c1-c1cc(N(C)C)ncn1 | -2 | -14% | x | x | x | -1%
O=C1CCC(C(=O)N2CCc3ccccc3C2)CN1CCCN1CCOCC1 (stereo not given) | x | x | 4%[76.3 µM] | x | 2% | x
C=CC[C@@](C(C)=O)(C(=O)OC)C(NC(=O)OC)c1ccccc1 (stereo not given in full) | 0 | 3% | x | x | x | 5%
CCNc1nc(NC(C)C)nc(N(C)C#N)n1 | -1 | x | -3% | x | -3% | 8%
Cc1ccc(S(=O)(=O)NNc2nc3ccccc3nc2C(F)(F)F)cc1 | 3 | -1% | 28µM* | -11% | 16% | 9%
CCOc1cc(CNc2ccc(N3CCN(C(C)=O)CC3)cc2)cc(Br)c1OC | 5 | -2% | 3% | -8% | 10% | -8%
Cc1ccc(CNc2oc(-c3cccs3)nc2C#N)cc1 | 2 | 14% | 22µM* | u | 6% | 7%
Nc1ccc(Nc2ccccc2)c(S(=O)(=O)O)c1 | 3 | x | 14µM* | -3% | 2% | -15%
COc1cc(NC(=O)N2c3ccccc3Sc3ccccc32)c(C(=O)O)cc1OC | -2 | u | x | x | 1% | x
CN(C)c1ccc(N/C=C/C(=O)c2ccco2)cc1 | u | u | 13µM* | 5% | 6% | 2%
CC(=O)/C(=N/Nc1ccccc1)N1CCOCC1 | -1 | 8% | 10µM* | -5% | 5% | -16%
CCOC(=O)c1c(C)[nH]c2cc(Br)c(O)cc12 | 1 | 13% | 3% | 6% | 3% | 2%
CCN(c1ccccc1)S(=O)(=O)c1ccc(NC(=O)c2nc(SC)ncc2Cl)cc1 | x | x | 5%[76.3 µM] | x | x | x
C=CC[n+]1c(-c2ccccc2)csc1NC(C)(C)C | -1 | -14% | 7% | -3% | 5% | -9%
CCOC(=O)N1CCN(c2ccc(O)cc2)CC1 | -7 | -4% | 25µM* | -6% | 6% | 0%
O=C(O)c1ccccc1C(=O)NNc1ccc(Cl)cc1Cl | 2 | 12% | 16µM* | 4% | -6% | 2%
O=C(NCc1cccs1)Nc1cccs1 | 18 | u | 4µM* | -3% | -11% | -5%
SMILES | Menin MLL FP FL | Menin-MLL TR inh | GAA glycogen mod | GAA inhib | MLL CXXC-DNA inh | aGlu spleen mod
O=C1CC(N2CCN(c3ccc(O)cc3)CC2)C(=O)N1Cc1cccs1 (stereo not given) | 5 | 0% | 6.3µM* | -3% | -4% | -11%
O=C(NNC(=O)C1C2C=CC(C2)C1C(=O)O)c1cc(Cl)ccc1O (stereo not given) | x | x | x | x | 1% | x
CCOC(=O)c1c(OCC)[nH]c2c1cc(O)c1ccccc12 | -2 | u | 25µM* | -2% | 4% | 5%
CCOc1cc(/C=C2\C(=O)NN(c3ccccc3)C2=O)cc([N+](=O)[O-])c1O | -7 | u | u | -2% | u | -5%
Cc1ccc(CNc2ccc(N3CCOCC3)cc2)cc1 | -1 | 0% | 6.3µM* | x | 1% | x
COc1ccc(NCc2ccc([N+](=O)[O-])s2)c(OC)c1 | 6 | 10% | 9.9µM* | -5% | 15% | 3%
NCCC(O)(P(=O)(O)O)P(=O)(O)O | 6 | 2% | x | x | 2% | 11%
COc1ccc(N=C2C(=O)Nc3ccccc32)cc1 | -2 | 0% | u | 5% | -4% | 1%
CC(=O)N1CCOc2ccc(S(=O)(=O)N(C)c3cccc(C)c3)cc21 | x | x | x | x | -2% | x
CCOc1ccccc1-n1nnnc1SCC(=O)Nc1cc2oc3ccccc3c2cc1OC | 6 | 10µM* | 2% | 1% | 33% | 3%
COc1cc(/C=C2\CC(C(C)(C)C)C/C(=C\c3cc(OC)c(OC)c(OC)c3)C2=O)cc(OC)c1OC (stereo not given) | -16 | 7.9µM* | -7% | x | u | x
COc1cc(C(=O)NNc2nc3cc4c(cc3s2)OCO4)cc(OC)c1OC | 4 | 0% | 25µM* | -5%[15.4 µM] | 11% | 1%
COc1ccccc1N1CCN(/N=C/c2cccc(O)c2)CC1 | -4 | 27% | 9.9µM* | -10% | 6% | 2%
CCOc1ccc2nc(SCC(=O)Nc3ccc(S(=O)(=O)N4CCCC4)cc3)c(C)cc2c1 | 0 | x | -2% | x | 5% | 4%
COc1ccc(-n2cc(CNCCc3ncc(C)[nH]3)c(-c3ccccc3Cl)n2)cc1 | 0 | -2% | 7.1µM* | -3% | -1% | -2%
Cc1ccn2c(Nc3ccccc3C)c(-c3cccnc3)nc2c1 | 0 | u | u | -1% | -2% | -8%
O=c1[nH]cc(O)c(=O)[nH]1 | -8 | x | 5µM* | -1% | 1% | 5%
COc1cc(-c2cn[nH]c2N)cc(OC)c1OC | 0 | 0% | 11µM* | u | 10% | u
COc1ccc(NS(=O)(=O)c2cccs2)cn1 | -9 | 6% | -3% | 2% | -3% | 10%
CCc1ccc(NC(=S)Nc2cc(OC)c(NC(=O)C(C)C)cc2OC)cc1 | -1 | -10% | 12µM* | 2% | 1% | 2%
COc1ccccc1N1CCN(C(=O)CCC(=O)Nc2nnc(C(C)C)s2)CC1 | x | x | -5%[76.3 µM] | x | 22% | x
CCOC(=O)C1CCN(S(=O)(=O)c2ccc(OC)c(C(=O)N3CCCCC3)c2)CC1 | 1 | -18% | x | x | 1% | x
O=C1Nc2ccccc2N(O)N1c1ccc(Cl)cc1 | 0 | -7% | 5% | 13% | 4% | -2%
N#Cc1ccc(CN2CCC3(CCNCC3)CC2)cc1 | -1 | -28% | x | x | x | 4%
C/C=C1/C(=O)C[C@@H]2[C@H]3CCC4=CC(=O)CC[C@]4(C)[C@@H]3CC[C@]12C | x | x | x | x | x | 7%
